Measurements taken from PubChem BioAssay (NCI).
The panel holds about 83,000 compounds, 20% with a hit somewhere; the sample as a whole holds those more often.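 The endpoint reported here, percent growth, reads 100 for growth as untreated, 0 for no net growth and -100 for all cells dead.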 Unmarked numbers belong to inactive results. The source made the active and inactive calls. The calls were made as follows: active = growth percent below 10; inactive = the rest.

What was measured:
Assay in all cases: NCI-60 one-dose screen, 48 h (100 = growth as untreated, 0 = no growth, -100 = all killed)
Conditions in all cases: 10 µM unless noted
SK-MEL-2 melanoma = tested on: SK-MEL-2 melanoma
EKVX NSCLC = tested on: EKVX NSCLC
SN12C renal = tested on: SN12C renal
UO-31 renal = tested on: UO-31 renal
TK-10 renal = tested on: TK-10 renal
ACHN renal = tested on: ACHN renal
CAKI-1 renal = tested on: CAKI-1 renal
A498 renal = tested on: A498 renal
CCRF-CEM leukemia = tested on: CCRF-CEM leukemia
MOLT-4 leukemia = tested on: MOLT-4 leukemia

Compound | growth (SK-MEL-2 melanoma) | growth (EKVX NSCLC) | growth (SN12C renal) | growth (UO-31 renal) | growth (TK-10 renal) | growth (ACHN renal) | growth (CAKI-1 renal) | growth (A498 renal) | growth (CCRF-CEM leukemia) | growth (MOLT-4 leukemia)
N#Cc1nc(-c2ccc(F)cc2)oc1S(=O)(=O)N1CCOCC1 | 83.6% | 96.2% | 82.1% | 82% | -80.9% (active) | -99.9% (active) | 78.5% | 128% | 3.08% (active) | -5.27% (active)
Cc1cccc(/C=C/c2c(C(=O)/C=C/c3ccccc3)c(C)nc3ccccc23)c1 | -60.8% (active) | 0.995% (active) | -44.3% (active) | -94.2% (active) | -6.55% (active) | -23% (active) | -36.2% (active) | -38.2% (active) | 6.17% (active) | 5.83% (active)
CCn1c(SCC(=O)N/N=C(\C)c2ccc(Cl)cc2)nc2c1c(=O)n(C)c(=O)n2C | 116% | 97.9% | 100% | 80.8% | 125% | 99.5% | 85.3% | 91.3% | 99.6% | 92.2%
O=c1[nH]c(Cc2nc3ccccc3s2)nc2cc(Br)ccc12 | 57.5% | 87.5% | 81.3% | 37.3% | 94.3% | 35.9% | 58.7% | 95.7% | 56.2% | 59%
CC(=O)/C(=C\c1c(-c2ccccc2)[nH]c2ccccc12)S(C)(=O)=O | 59.9% | 50.4% | 33.4% | 51% | 42.7% | 50.2% | 45.6% | 31.9% | 1.75% (active) | -13.5% (active)
Cc1nc2sc(C(=O)Nc3ccc(Br)cc3)c(N)c2cc1C(O)c1ccccc1 (stereo not given) | 81.5% | 55.3% | 68% | 62.1% | 85.4% | 72.4% | 65% | 51.9% | 43.4% | 26.2%
O=C(N/N=C/c1c(Cl)cccc1Cl)c1cccnc1Nc1cccc(C(F)(F)F)c1 | -6.91% (active) | 17.6% | 42.6% | 29.8% | 35.6% | 29.6% | 60.1% | 65.6% | 18.9% | 31.7%
CC(C)Cn1cnc2c(=O)[nH]c(N)nc21 | 87.9% | 101% | 98.9% | 94.4% | 88.6% | 106% | 95.4% | 94.1% | 107% | 92.4%
COc1cc2ncnc(Nc3ccc(F)c(Cl)c3)c2cc1OCC(=O)N1CCN(c2ccccc2)CC1 | 102% | 77.6% | 80.4% | 46.5% | 42.4% | 50.6% | 50.6% | 61.2% | 103% | 90.3%
COc1ccc2c(c1)CC[C@H](O)/C2=C/c1cc(OC)c(OC)c(OC)c1 | 43.5% | 38% | 37.6% | 34.3% | 66.6% | 26.4% | 30.5% | -9.18% (active) | 5.74% (active) | 13.5%
Nc1nc2ccc(-c3nc4ccc5[nH]ncc5c4c4c3CCCC4)cc2s1 | 96.5% | 117% | 98.8% | 85.7% | 96.3% | 111% | 99.7% | 109% | 107% | 104%
O=C1C(Cl)=C(NCCCCCCNC2=C(Cl)C(=O)c3ccccc3C2=O)C(=O)c2ccccc21 | 84.5% | 91.9% | 83.6% | 83.9% | 109% | 104% | 97.8% | 72.9% | 97.3% | 82.4%
CC(=O)c1c(C)nc2ccccc2c1/C=C/c1ccc(F)cc1 | 93.3% | 75.5% | 93.3% | 67.6% | 91.8% | 85.4% | 75.7% | 84.6% | 82% | 84.1%
